The list is not random: actives were taken first. Their share in the collection is about 31%.
CYP2C9 activ = human CYP2C9 activators, primary screen, biochemical, luminescence; Cytochrome P450 2C9 (Homo sapiens), P11712; AID 1024, 2008; hit rate 1.4% among 96,000; recombinant CYP2C9, luciferin-H conversion; hits give high values; factor 1 = untreated enzyme, 0 = blocked; activation factor at 5 µM;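 active means activation factor of 2 or more for CYP2C9 at a 5 µM dose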
Target sequence (P11712 whole entry, looked up): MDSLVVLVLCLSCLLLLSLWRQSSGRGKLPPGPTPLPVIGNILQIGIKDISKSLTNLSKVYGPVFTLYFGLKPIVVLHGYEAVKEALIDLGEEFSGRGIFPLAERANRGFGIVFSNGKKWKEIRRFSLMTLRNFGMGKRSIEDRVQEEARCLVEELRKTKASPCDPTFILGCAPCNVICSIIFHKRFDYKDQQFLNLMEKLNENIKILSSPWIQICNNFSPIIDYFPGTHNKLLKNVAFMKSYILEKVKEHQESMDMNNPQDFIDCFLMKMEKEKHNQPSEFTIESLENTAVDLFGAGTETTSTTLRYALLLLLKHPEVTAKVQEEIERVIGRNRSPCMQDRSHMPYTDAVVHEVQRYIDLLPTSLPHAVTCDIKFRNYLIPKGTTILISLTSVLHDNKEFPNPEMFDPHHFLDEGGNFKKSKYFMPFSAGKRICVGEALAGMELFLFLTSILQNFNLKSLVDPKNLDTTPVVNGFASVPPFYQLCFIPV
PLAP activator = PLAP enzyme activators, biochemical, luminescence, HTS. Alkaline phosphatase, placental type (Homo sapiens), P05187. purified PLAP enzyme, luminescent substrate read-out; hits give high values. activation fold at 20 µM. hit rate 1.2% among 96,000. AID 696, 2007; in the data active means activation fold above about 2
CYP2C9 inh = blockers of cytochrome P450 2C9 activity – biochemical, luminescence, ADME assay, primary screen; hit rate 20% among 96,000; P11712; inhibition, % at 5 µM; CYP2C9 Supersomes, luciferin-H conversion;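 active means blocking of liver enzyme CYP2C9 beyond about 50% at 5 µM, limit read from the data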
CYP2C19 act = human CYP2C19 activators, primary screen, biochemical, luminescence. Cytochrome P450 2C19 (Homo sapiens), P33261. recombinant CYP2C19, luciferin-H EGE luminescence; hits give high values; 0 = fully inhibited enzyme, 1 = untreated enzyme. activation factor at 5 µM. 96,000 tested, under 10 active. AID 1025, 2008;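 active means activation factor of at least 2 at 5 µM in the primary screen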
CYP2C19 inhib = blockers of cytochrome P450 2C19 activity – biochemical, luminescence, ADME assay, primary screen. inhibition, % at 5 µM. P33261. hit rate 21% among 96,000. CYP2C19 Supersomes, luciferin-H EGE luminescence, 30 min;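 active means CYP2C19 inhibition above a set limit at 5 µM in the primary screen, cut at about 50% in these data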
Each line names hits and unclear results; the compound was inactive in the other large screens.

O=C(CCCCCN1C(=O)CCC1=O)Nc1ccc2c(c1)OCCO2	none
O=c1c(-c2ccc3c(c2)OCCO3)coc2cc(O)cc(O)c12	CYP2C9 activ 2.4
COc1ccc(C(=O)c2ccc(OC)c3cccc(O)c23)cc1OC	CYP2C9 inh 84
COC(=O)c1scc(C)c1NC(=O)C1CCCCC1	none
Cc1csc2ncc(C(=O)N3CCCc4ccccc43)c(=O)n12	none
S=C(Nc1ccccc1Cl)Nc1ccc(Cl)cc1Cl	CYP2C19 inhib 58
CCOc1ccc(NC2c3ccccc3C(=O)N2Cc2ccc3c(c2)OCO3)cc1 (configuration not stated)	CYP2C9 inh 98, CYP2C19 inhib 99
COc1ccc(CC(NC(C)=O)C(=O)NC2CCN(c3c4c(nc5ncnn35)CCC4)CC2)cc1 (configuration not stated)	none
O=C(Nc1cccc(Cl)c1)NC1(C(=O)NCc2cccs2)CCCCC1	none
COc1ccc(Cn2c(C3CC3)nc3ccc(NC(=O)c4ccco4)cc3c2=O)cc1	CYP2C9 inh 55, CYP2C19 inhib 54
Cn1c(=O)[nH]c(=O)c2c1nc(Sc1nc3ccccc3s1)n2Cc1ccccc1	none
COc1cc(CNC2CCCC2)cc(OC)c1OC	none
O=C(OCn1ncc(Cl)c(Cl)c1=O)c1ccc(F)cc1	none
O=C1c2ccccc2C(Nc2ccc(Cl)cc2)N1CCN1CCOCC1 (configuration not stated)	CYP2C19 inhib 75
CCSc1oc(-c2ccccc2)nc1S(=O)(=O)c1ccccc1	none
COc1ccc(OC)c(S(=O)(=O)Nc2cccc(F)c2)c1	CYP2C9 inh 68, CYP2C19 inhib 89
CN=C(Nc1cc(Cl)ccc1Cl)SC1CC(=O)N(c2ccc(C(=O)OC)cc2)C1=O (configuration not stated)	CYP2C9 inh 100, CYP2C19 inhib 92
COc1ccc(NC(=O)c2ccccc2O)c(OC)c1	CYP2C9 inh 53.3, CYP2C19 inhib 60.5
CC(=O)Oc1ccc(/C=c2\sc3ncnn3c2=O)cc1	none
CCN(CCNC(=O)C1CCN(S(=O)(=O)c2cccc3cccnc23)CC1)c1ccccc1	CYP2C9 activ 3
COc1ccc(Cc2nn3c(Cn4nnc5ccccc54)nnc3s2)cc1	CYP2C9 inh 79.1, CYP2C19 inhib 87.3
Oc1ccccc1-c1cc(-c2ccc3c(c2)OCCO3)n[nH]1	none
CCOC(=O)c1ccc(Oc2cc(C)nc(SC)n2)cc1	none
O=c1c2c3c(sc2nc2n1CCCCC2)CCCCC3	none
COc1ccc(/C=N/NC(=O)c2nc(Cl)c(Cl)c(N)c2Cl)cc1COc1ccccc1F	CYP2C9 inh 87.1, CYP2C19 inhib 62.2
O=C(/C=C/c1ccccc1)NC(NC(=S)Nc1cccc(Cl)c1)C(Cl)(Cl)Cl (configuration not stated)	CYP2C9 inh 77
CCn1c(-c2ccc(OC)c(OC)c2)n[nH]c1=S	none
Cc1ccc(C(=O)c2cc(C)sc2NC(=O)CN2CCN(C(=O)c3ccco3)CC2)cc1	none
Clc1ccc(CSc2nnc(-c3ccncc3)o2)cc1	CYP2C9 inh 82, CYP2C19 inhib 92
COc1cccc(CNC(=O)C2CCCN(c3nn4c(=O)cc(C)nc4s3)C2)c1OC (configuration not stated)	none
Cc1cc(C(=O)CSc2nn3c(=O)c(C(C)(C)C)nnc3s2)c(C)n1-c1ccc(F)cc1	CYP2C9 inh 58
CC1CCCCN1CCNS(=O)(=O)c1ccc2c(c1)oc(=O)n2C (configuration not stated)	none
CN(Cc1ccccc1)C(=O)c1cccc(N2C(=O)NC3CC2(C)Oc2ccccc23)c1 (configuration not stated)	none
CCc1nc(N2CCOCC2)c(C#N)c2c1COC(C)(C)C2	CYP2C19 inhib 60
C=C(C)c1cccc(C(C)(C)NC(=O)NCCCN2CCCC2=O)c1	PLAP activator 2.3
O=C(NC1CC1)c1ccc(CS(=O)(=O)c2c(Cl)cccc2Cl)o1	none
CCOC(=O)c1c(NC(=O)c2ccc(N3C(=O)C4C5C=CC(C5)C4C3=O)cc2)sc2c1CCCC2 (configuration not stated)	CYP2C9 inh 66
COc1ccccc1Nc1nc(C2(C)CCC(=O)O2)cs1 (configuration not stated)	CYP2C19 inhib 81.4
Cc1nn(-c2ccccc2)c(Cl)c1C1C(C#N)=C(N)OC2=C1C(=O)CC(C)(C)C2 (configuration not stated)	CYP2C9 inh 69
COc1ccc(/C=N/NC(=O)c2nc(Cl)c(Cl)c(N)c2Cl)cc1COc1ccc(F)cc1F	CYP2C9 inh 66.9
O=C(COc1ccc(Cl)cc1Cl)Nc1ccc2nc3n(c(=O)c2c1)CCCC3	none
CCc1ccc(S(=O)(=O)NCCc2cn3ccccc3n2)s1	none
Cc1ccc(-n2c(C)c3c(C)nnc(C)c3c2C)cc1	CYP2C19 inhib 58
Cc1ccc(C2CC(=O)N3CN(Cc4ccco4)CSC3=C2C#N)cc1 (configuration not stated)	none
CCOC(=O)N1CCN(C(=O)C(C)(C)Oc2ccc(Cl)cc2)CC1	CYP2C9 inh 84, CYP2C19 inhib 74
CC(=O)Nc1cc(NC(C)=O)c2nc(N)sc2c1	none
O=C(NC1(C(F)(F)F)C(=O)Nc2c1c(=O)[nH]c(=O)n2-c1ccccc1)c1cccnc1 (configuration not stated)	none
CC(C)(C)NC(=O)c1cccc(NC(=O)CSc2ccccc2)c1	none
Cc1cccc(N(CC(=O)NC2CCCCC2)C(=O)c2ccc(C)s2)c1	CYP2C9 inh 60
CCOC(=O)C1(C)/C(=N/Nc2ccccc2Cl)C(=O)C(=O)N1c1ccccc1 (configuration not stated)	none
Cn1c(=O)c2nnn(/N=C(\c3ccccc3)C3CC3)c2n(C)c1=O	none
CCCC(=O)Nc1ccc(C(=O)/C=C/c2ccc(SC)cc2)cc1	CYP2C9 inh 73, CYP2C19 inhib 50
COc1cccc(NC(=O)Nc2ccc3c(c2)N(C)C(=O)CS3)c1	CYP2C19 inhib 65
C/C=C/c1ccc(OCCCn2cncn2)c(OC)c1	CYP2C9 inh 50.1, CYP2C19 inhib 89.0

Assay outcomes: PubChem, Sanford-Burnham Center for Chemical Genomics
